Test results published in PubChem BioAssay (NCI).
The panel holds about 83,000 compounds, 20% with a hit somewhere; the sample as a whole holds those more often.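 Testing used 96-well plates and a 48-hour single-concentration exposure. Example: -40 means 40% of the starting cells died.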 A number with no mark means an inactive call. The source made the active and inactive calls. Rule for the calls: active = growth percent below 10; inactive = the rest.

How the values were obtained:
Test in all cases: NCI-60 one-dose screen, 48 h (100 = growth as untreated, 0 = no growth, -100 = all killed)
Settings in all cases: 10 µM unless noted
SK-MEL-2 melanoma = tested on: SK-MEL-2 melanoma
EKVX NSCLC = tested on: EKVX NSCLC
SN12C renal = tested on: SN12C renal
UO-31 renal = tested on: UO-31 renal
TK-10 renal = tested on: TK-10 renal
ACHN renal = tested on: ACHN renal
CAKI-1 renal = tested on: CAKI-1 renal
A498 renal = tested on: A498 renal
CCRF-CEM leukemia = tested on: CCRF-CEM leukemia
MOLT-4 leukemia = tested on: MOLT-4 leukemia

SMILES | growth (SK-MEL-2 melanoma) | growth (EKVX NSCLC) | growth (SN12C renal) | growth (UO-31 renal) | growth (TK-10 renal) | growth (ACHN renal) | growth (CAKI-1 renal) | growth (A498 renal) | growth (CCRF-CEM leukemia) | growth (MOLT-4 leukemia)
Cc1ccc2nc(/C(C#N)=C(/CCCO)NC(Cc3ccccc3)C(=O)OCc3ccccc3)[nH]c(=O)c2c1 (stereo not given) | 96.8% | 95.6% | 103% | 112% | 126% | 107% | 90.2% | 210% | 164% | 112%
O=C1/C(=C\c2cccc3nccnc23)SC(=S)N1CCc1ccc(O)cc1 | 108% | 100% | 84.9% | 62.1% | 121% | 97.3% | 79.1% | 105% | 67.2% | 93.1%
O=C1/C(=C/c2ccc(F)cc2)CN(C(=O)C(Cl)Cl)C/C1=C\c1ccc(F)cc1 | -16% (active) | -17.9% (active) | -72.5% (active) | -83.4% (active) | -59.8% (active) | -98.3% (active) | -55.4% (active) | -84.3% (active) | 2.43% (active) | -18.2% (active)
N#C/C(=C\C=C\c1ccc(-c2cc(Cl)ccc2Cl)o1)c1nc2ccccc2s1 | 104% | 80.2% | 92% | 68.2% | 118% | 90.5% | 75.1% | 126% | 91.8% | 99.1%
O=C1/C=C/[C@@H](O)[C@@H]2C[C@@H](O)C[C@H]2/C=C/CCC[C@@H](O)CCO1 | 122% | 82% | 106% | 108% | 115% | 104% | 83.7% | 66.7% | 116% | 106%
O=C(CN1CCN(c2cc3c(cc2F)c(=O)c(C(=O)O)cn3C2CC2)CC1)N/N=C/c1ccco1 | 105% | 97.8% | 108% | 88.3% | 101% | 98.1% | 99.7% | 91.7% | 107% | 93.9%
CCOC(=O)c1c(C)c2c(n1Cc1ccccc1)CSCC2=O | -14.5% [100 µM] (active) | 12.4% [100 µM] | 13.7% [100 µM] | 24.6% [100 µM] | 11.5% [100 µM] | 10.6% [100 µM] | -30.5% [100 µM] (active) | 25.6% [100 µM] | 10.5% [100 µM] | 12.9% [100 µM]
CN(Cc1cc(Br)cc(Br)c1O)Cc1cc(Br)cc(Br)c1O | 51% | 54.8% | 45.1% | 23.4% | 40.6% | 31.4% | 24.6% | 66.5% | 18.2% | 21.5%
O=C1Nc2c(C(=O)O)cccc2/C1=N/c1n[nH]c(=S)s1 | 98.8% | 77.6% | 93.4% | 69.9% | 117% | 78% | 52% | 115% | 88.7% | 90%
Oc1c(CN2CCOCC2)cc(COCc2ccccc2)c2cccnc12 | 36.9% | 92.5% | 39.9% | 6.45% (active) | 31.1% | 12.6% | 13.5% | 49.7% | 11.7% | 15.3%
N#Cc1ccc(O)c(C2=NCC(Cc3ccccc3)O2)c1 (stereo not given) | 38.8% | 45% | 51.9% | 22% | 51.4% | 38.6% | 12.9% | 84.9% | 33.6% | 46.6%
C#CCO[C@H]1CC(CC#C)(CC#C)C(=O)[C@@H]2[C@H]1[C@H]1C[C@@H]3[C@@]4(C)CCC[C@@](C)(C(=O)OC)[C@@H]4CC[C@@]23C=C1C(C)C | 97.9% | 94.7% | 94.1% | -34.5% (active) | 99.2% | 72.7% | 41% | 85.7% | -41.5% (active) | 76.7%
Cc1n[nH]c2ccc(Br)cc2c1=O | 99.4% | 110% | 106% | 75.8% | 104% | 100% | 103% | 83.7% | 89.2% | 92.8%
C=C(C)[C@@H]1CCC[C@]2(C(=O)N3CCN(C)CC3)CC[C@]3(C)[C@@H](CC[C@@H]4[C@@]5(C)CC/C(=N\NC(=O)c6ccncc6)C(C)(C)[C@@H]5CC[C@]43C)[C@@H]12 | 106% | 111% | 80.1% | 73.4% | 116% | 88.3% | 80.7% | 119% | 25.9% | 55.9%
